From PubChem BioAssay (NCI)
This is part of a sample that, as a whole, favours compounds with a hit. Of some 83,000 tested, about 20% had one in any assay.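 Each cell line was grown in a 96-well plate and treated with one concentration of compound for 48 hours. Values below 10 were considered active.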 Unmarked numbers belong to inactive results. The source made the active and inactive calls.

Tested on: HL-60(TB) leukemia
Assay: NCI-60 one-dose screen, 48 h (100 = growth as untreated, 0 = no growth, -100 = all killed)
Details: 10 µM unless noted

## Cc1ccc(OCCn2ccc(=O)n(CCOc3ccc(Cl)cc3C(=O)c3cc(C)cc(C)c3)c2=O)cc1
  growth: 33.4%

## NC(=O)c1c(NC(=O)c2ccccc2)sc2c1CCC(=O)C2
  growth: -6.87% (active)

## Nc1nn2cc(-c3ccc(Cl)s3)nc2c2ccccc12
  growth: 54.7%

## C[C@]12CC[C@H](O)CC1=CC[C@@H]1[C@@H]2CC[C@]2(C)C(c3cccnc3)=CC[C@@H]12
  growth: -25% (active)

## O=C(Nc1ncc(Cc2ccccc2Cl)s1)c1cccs1
  growth: 58.5%

## COc1ccccc1CNCCN1C(=O)c2ccc3c4c(ccc(c24)C1=O)C(=O)N(CCNCc1ccccc1OC)C3=O
  growth: -71.8% (active)

## COc1ccc(/C=C/C(=O)/C=C/c2cc3ccccc3[nH]c2=O)cc1
  growth: 62.9%

## COc1cccc(Sc2ccc([N+](=O)[O-])c3no[n+]([O-])c23)c1
  growth: 2.91% (active)

## Cn1c(O)c(N=NC(=O)c2cc(-c3ccccc3)on2)c2ccccc21
  growth: 80.8%

## O=C(O)C1CCCCN1c1nc(Cl)nc(Cl)n1 (stereo unspecified)
  growth: 97.8%

## COc1c(Cl)c2c(c(OC)c1OC)-c1ccc(SC)c(=O)cc1[C@@H](NC(=O)OCC(F)(F)F)CC2
  growth: -35.4% (active)

## Clc1ccc(Cl)c(N=Cc2ccc3c(c2)OCO3)c1
  growth: 102%

## COc1cccc(Nc2ncnc3cc(NC(=O)CCl)ccc23)c1
  growth: -49.7% (active)

## CSc1nc(NCCN2CCOCC2)c(C#N)c(-c2cccc([N+](=O)[O-])c2)n1
  growth: 100%

## Oc1c(CN2CCCC2)cc(COCc2ccccc2)c2cccnc12
  growth: 10.6%

## O=C(Nc1ccsc1C(=O)NC1CCCCC1)c1ccc(F)cc1
  growth: 90.2%

## CCc1nn2c(-c3ccc(Cl)cc3C)c(-c3cc(OC)c(OC)c(OC)c3)nc2s1
  growth: 73.6%

## O=C(Nc1cccc(Br)c1)Oc1cccc2cccnc12
  growth: 4% [100 µM] (active)

## O=C(CN1CCN(c2cc3c(cc2F)c(=O)c(C(=O)O)cn3C2CC2)CC1)N/N=C/c1ccncc1
  growth: 98%

## Cn1cc(-c2csc(-c3c[nH]c4ccccc34)n2)c2cnccc21
  growth: -30.2% (active)

## CCC12CCC[N+]3([O-])CCC4(C(=Nc5ccccc54)C(O)(C(=O)OC)C1)C23 (stereo unspecified)
  growth: 124%

## O=C1C2=C(Nc3cc(Cl)ccc3N2)OC1c1c[nH]c2ccc(COc3ccccc3)cc12 (stereo unspecified)
  growth: 81.6%

## Clc1ccc(-c2cc(-c3ccccc3)nc(NCCNc3ccnc4cc(Cl)ccc34)n2)cc1
  growth: -31.9% (active)

## Cc1ccc(NCN2C(=O)c3ccccc3C2=O)c(C)n1
  growth: 97.8%

## Nc1ccccc1C#Cc1ccccc1C#Cc1ccc(OCCCCCCOc2ccc(C#Cc3ccccc3C#Cc3ccccc3N)cc2)cc1
  growth: 110%

## CCOC(=O)N1CCc2c(sc3c2C(=O)N[C@H](c2ccc(OC)cc2)N3)C1
  growth: 99.8%

## CCN(CC)CCCC(C)Nc1cnc(C(=O)Nc2ccc(Cl)c3cccnc23)cn1 (stereo unspecified)
  growth: -63.3% (active)

## CC(=O)SC1CC(=O)C=C2CCC3C4CCC(=O)OC4(C)CCC3C21C (stereo unspecified)
  growth: 103%

## COc1ccc(-c2nn(-c3cccc(Cl)c3)cc2C2CC(c3ccccc3)=NN2C(C)=O)cc1 (stereo unspecified)
  growth: 101%

## C=C1C(=O)O[C@H]2[C@H]1CC/C(COC(=O)CCCc1c[nH]c3ccccc13)=C\CC[C@@]1(C)O[C@@H]21
  growth: 2.97% (active)

## COc1cc2c(cc1-c1c(C)noc1C)ncc1nc(C3CCC(F)(F)CC3)n(C3CCC(OC(F)F)CC3)c12 (stereo unspecified)
  growth: 7.4% (active)

## COc1cccc(-c2nn(-c3ccccc3)cc2-c2ccnc(NCCCNS(=O)(=O)c3ccccc3)c2)c1
  growth: 16%

## COc1cc(/C=C/C(=O)N2CCN(C(=O)/C=C/c3ccccc3)CC2)cc(OC)c1OC
  growth: 101%

## O=[N+]([O-])c1cccc(-c2nc(-c3ccc(Cl)cc3Cl)cn2-c2ccccc2)c1
  growth: 35.3%

## C/C=C(\C)C(=O)NC1=CC[C@@]2(C)C(=CCC3C2CC[C@@]2(C)C3CC[C@@H]2C(C)N(C)C)C1=O (stereo partly specified)
  growth: 8.53% (active)

## CNC1=C([N+](=O)[O-])C(c2ccc(OC)cc2)C(C#N)=C(c2cccs2)O1 (stereo unspecified)
  growth: 99.5%
